From PubChem BioAssay AID504652 (National Center for Advancing Translational Sciences (NCATS), 2011) come the findings set out here.

Several values for one entry are separate records, joined by “and”; a condition that tells them apart may be missing. Equal entries are not always repeated. Screen size: about 360,000 compounds; about 11,000 (3.1%) were called active. Rule as the data show it: active = activity change below about -30%; inactive = the rest. What follows is part of a selection rich in actives, with near analogues and random picks from the rest. Some compounds were tested as several samples or in several runs, with calls that do not always agree.
% is scaled to controls: 0 for no effect and ±100 for the full control effect.

D(1A) dopamine receptor (Homo sapiens), sequence (P21728 whole entry, looked up): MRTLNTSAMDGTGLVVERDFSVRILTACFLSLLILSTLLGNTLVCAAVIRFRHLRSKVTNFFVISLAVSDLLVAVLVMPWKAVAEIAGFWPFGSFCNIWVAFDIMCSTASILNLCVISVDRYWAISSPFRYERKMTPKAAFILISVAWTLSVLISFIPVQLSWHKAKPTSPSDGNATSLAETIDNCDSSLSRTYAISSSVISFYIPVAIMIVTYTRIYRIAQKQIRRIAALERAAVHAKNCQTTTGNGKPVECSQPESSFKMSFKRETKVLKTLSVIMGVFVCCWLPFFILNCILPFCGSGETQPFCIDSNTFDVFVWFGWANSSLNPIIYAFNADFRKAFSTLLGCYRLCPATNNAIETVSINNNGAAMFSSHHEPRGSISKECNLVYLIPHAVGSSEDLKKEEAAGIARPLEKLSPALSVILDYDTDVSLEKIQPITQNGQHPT

The target in this test is D(1A) dopamine receptor (Homo sapiens) (UniProt P21728). Description: Antagonist of Human D 1 Dopamine Receptor: qHTS. The following applies: HEK293 TREx D1 cells, calcium flux, dopamine EC80; at 10 µM; stronger effect = lower value. The method in brief:
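Allosteric or orthosteric antagonism assessed as attenuation of the calcium response to EC80 dopamine, added 180 s after compound, in induced HEK293 Trex D1 cells loaded with no-wash calcium dye.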
As to `O=C(Cn1c(=O)n(Cc2cccs2)c(=O)c2cccnc21)Nc1ccc(F)cc1`, the activity change, negative = inhibition is 2.03% (inactive).

As for `CC(=O)Nc1ccc(NC(=O)CCCc2nc(-c3ccc(C(C)(C)C)cc3)no2)cc1`, the activity change, negative = inhibition is 2.77% (inactive).

On to `CN(C)Cc1ccccc1C1(O)c2ccccc2CSc2ccccc21` (centres undefined), for which the activity change, negative = inhibition was -0.848% (inactive).

As to `CCOC(=O)c1ccc(NC(=O)CC2C(=O)N(c3cccc(OC)c3)C(=O)N2C2CCCCC2)cc1` (centres undefined), the activity change, negative = inhibition was -8.12% (inactive).

Consider `COc1ccc(-c2noc(CCCC(=O)NC3CCCC3)n2)cc1OC`, for which the activity change, negative = inhibition was -31.9% (active).

Take `Cn1nc(C(F)(F)F)c2cc(C(=O)N3CCOCC3)sc21`: the activity change, negative = inhibition was 6.73% (inactive).

Take `COc1ccc(-c2noc(-c3ccc(N4CCN(c5ccccc5)CC4)c([N+](=O)[O-])c3)n2)cc1OC`: the activity change, negative = inhibition is -6.01% (inactive).

Consider `O=c1oc(-c2ccco2)nc2sc3c(c12)CCCCC3`, for which the activity change, negative = inhibition was -12.2% (inactive).

As for `COc1ccc(C)cc1NC(=O)CCc1c(C)nn(-c2ccc(N3CCOCC3)nn2)c1C`, the activity change, negative = inhibition is -25.9% (inactive).

Take `CCc1ccc(C2CC(=O)c3c([nH]c(C(=O)OCc4ccc(C)cc4)c3C)C2)cc1` (centres undefined): the activity change, negative = inhibition is -10.1% (inactive).

For the compound `CCOc1cc(C)c(Cl)cc1S(=O)(=O)n1nnc2ccccc21`, the activity change, negative = inhibition was -41.9% (active).

As to `O=C1C(=O)N(CCCO)C(c2ccccc2)/C1=C(\O)c1ccc(Br)cc1` (centres undefined), the activity change, negative = inhibition was -7% (inactive).

Take `O=C(NCc1ccccc1Cl)c1cccn1-c1nnc(N2CCCCC2)s1`: the activity change, negative = inhibition was -10.7% (inactive).

As for `Cn1c(C(=O)N2CCC(C(=O)N3CCN(c4ccccc4)CC3)CC2)cc2sccc21`, the activity change, negative = inhibition is -14.6% (inactive).

In the case of `Cc1ccc(NC(=O)c2ccc(CN3CC(=O)N4CCCCC4C3=O)cc2)c(Cl)c1` (centres undefined), the activity change, negative = inhibition is 1.45% (inactive).

With `COc1cccc(Cn2cc(/C=N/NC(=O)c3cc(O)cc(O)c3)c3ccccc32)c1`, the activity change, negative = inhibition is 3.21% (inactive).

With `CCOc1ccc(NC(=O)N(CCC(C)C)C(C)c2ccco2)cc1` (centres undefined), the activity change, negative = inhibition is -66.3% (active).

Take `O=C(CC1NCCNC1=O)Nc1cc(Cl)cc(Cl)c1` (centres undefined): the activity change, negative = inhibition was 4.63% (inactive).

For `CSc1ccccc1OCc1cc(C(=O)N(C)CCc2c(C)n[nH]c2C)no1`, the activity change, negative = inhibition is -4.34% (inactive).

For `CCOc1ccc(C(=O)Nc2ccc(S(=O)(=O)NCC3CCCO3)cc2)cc1OCC` (centres undefined), the activity change, negative = inhibition is -38.2% (active).

For the compound `COc1ccc(-c2cn3nc(N4CCC(C(=O)Nc5cccc(C)c5C)CC4)sc3n2)cc1`, the activity change, negative = inhibition is -7.07% (inactive).

As to `Cc1cccc(NC(=O)c2nnn(CC(=O)Nc3ccc(C(C)C)cc3)c2N)c1C`, the activity change, negative = inhibition is 5.98% (inactive).

As for `CCOc1ccccc1CNC(=O)C1CCCN(S(=O)(=O)c2ccc3c(ccn3C)c2)C1` (centres undefined), the activity change, negative = inhibition is -27.8% (inactive).

For `Cc1ccc(CNC(=O)CSC2=Nc3ccccc3C3=NC(C)C(=O)N23)cc1` (centres undefined), the activity change, negative = inhibition is -1.57% (inactive).

Regarding `COc1ccccc1CNC(=O)CCn1c(=O)c2ccccc2n(CC(=O)Nc2ccc(Br)cc2F)c1=O`, the activity change, negative = inhibition was 0.197% (inactive).

As for `CN(CC1CCCO1)S(=O)(=O)c1ccc(C(=O)Nc2ccc([N+](=O)[O-])cc2)cc1` (centres undefined), the activity change, negative = inhibition was -32.3% (active).

On to `Cc1ccc(N(C(=O)Cc2cccs2)C(C(=O)NCC2CCCO2)c2ccncc2)cc1` (centres undefined), for which the activity change, negative = inhibition is -0.595% (inactive).

Turning to `CCOC(=O)c1ccc2c(c1)N(Cc1cccc(OC)c1)C(=O)c1ccccc1S2(=O)=O`, the activity change, negative = inhibition is 4.54% (inactive).

For the compound `COc1ccc(Cn2ccnc2SCC(=O)Nc2ccc3c(c2)OCO3)cc1`, the activity change, negative = inhibition is 3.36% (inactive).

Regarding `O=C(CN1C(=O)COc2ccccc21)NCCN1CCc2ccccc2C1`, the activity change, negative = inhibition was -39.4% (active).

In the case of `COc1cc(OC)cc(-c2nc3nc(C)c(CCC(=O)NCc4ccco4)c(C)n3n2)c1`, the activity change, negative = inhibition is -2.94% (inactive).

`CCCSc1nc2[nH]ncc2c(=O)[nH]1`: the activity change, negative = inhibition was -32.5% (active).

Turning to `Cc1ccc(NC2=C(Cl)C(=O)OC2OC(=O)c2ccccc2C)cc1` (centres undefined), the activity change, negative = inhibition was -33.8% (active).

`CCN(CC(=O)NCc1ccco1)S(=O)(=O)c1ccc(F)cc1`: the activity change, negative = inhibition is -0.842% (inactive).

Turning to `COc1ccc(N2CCN(S(=O)(=O)CCNC(=O)C(c3ccccc3)c3ccccc3)CC2)cc1`, the activity change, negative = inhibition was -1.95% (inactive).

Regarding `O=C(Cc1ccc(S(=O)(=O)N2CCOCC2)s1)NCCC(c1ccccc1)c1ccccc1`, the activity change, negative = inhibition was 2.72% (inactive).

Take `Cc1ccc(CN2COc3cc(C)c4c(oc(=O)c5ccccc54)c3C2)cc1`: the activity change, negative = inhibition is 3.2% (inactive).

As to `COc1ccc(-c2c(C)nn3c(N4CCC(C(=O)NCCC(C)C)CC4)cc(C)nc23)cc1OC`, the activity change, negative = inhibition is -5.31% (inactive).

On to `COCCNC(=O)c1snc2ccc(Cl)cc12`, for which the activity change, negative = inhibition was -34.4% (active).

In the case of `Cc1ccc(C(=O)NC(=S)Nc2ccc(N3CCOCC3)cc2)cc1`, the activity change, negative = inhibition was -12.4% (inactive).

Turning to `Cc1ccc2oc(=O)c3cnn(CC(=O)NCc4ccccc4Cl)c3c2c1`, the activity change, negative = inhibition was 1.96% (inactive).

`COc1ccc(-n2cc(-c3ccccc3)c3c(=S)nc[nH]c32)cc1`: the activity change, negative = inhibition is -0.706% (inactive).

As to `Cc1ccc(Cn2c(C)c3cnn(CC(=O)NCc4ccccc4)c(=O)c3c2C)cc1`, the activity change, negative = inhibition is -2.69% (inactive).

Take `O=C(CCNS(=O)(=O)c1ccccc1)NCCCc1ccccc1`: the activity change, negative = inhibition was -0.746% (inactive).

With `COC(=O)c1ccc2c(c1)N(CC(=O)Nc1ccc(C)c(C)c1)C(=O)c1ccccc1S2`, the activity change, negative = inhibition is 10.3% (inactive).

For `O=C(CC1NCCNC1=O)Nc1ccc(Oc2ccccc2)cc1` (centres undefined), the activity change, negative = inhibition is 1.7% (inactive).

In the case of `COc1ccccc1N1CCN(Cc2cc(OC)c3c(c2)OCO3)CC1`, the activity change, negative = inhibition was -0.813% (inactive).

For the compound `Cc1ccc(Cl)cc1-n1ncc2c(N3CCC(C(N)=O)CC3)ncnc21`, the activity change, negative = inhibition is -13.9% (inactive).

For the compound `O=C(/C=C/c1ccc(Cl)cc1)N1CCN(c2ccccc2[N+](=O)[O-])CC1`, the activity change, negative = inhibition is -7.39% (inactive).

In the case of `Cc1ccc(CNC(=O)COc2ccc3c(c2)CCC3)cc1`, the activity change, negative = inhibition was 0.495% (inactive).

Consider `CC(=O)N1CCCc2cc(S(=O)(=O)N3CCCC(C(=O)N4CCN(c5cccc(Cl)c5)CC4)C3)ccc21` (centres undefined), for which the activity change, negative = inhibition is -14.3% (inactive) and -32% (active).

With `COc1ccc(OC)c(CNC(=O)CN2C(=O)CCn3nc(-c4cn(C)c5ccccc45)cc32)c1`, the activity change, negative = inhibition was 9.51% (inactive).

With `CC(=O)Nc1cccc(NC(=O)CSc2nccn2Cc2ccc3c(c2)OCO3)c1`, the activity change, negative = inhibition was 1.91% (inactive).

`Cc1ccc2nc(CN3CCN(S(=O)(=O)c4ccc(C)c(C)c4)CC3)oc2c1`: the activity change, negative = inhibition is -3.02% (inactive).

For `COc1cc(NC(=O)COc2ccccc2Cl)ccc1NC(=O)C(C)C`, the activity change, negative = inhibition is 0.361% (inactive).

`CCN(C(=O)CN1C(=O)/C(=C/c2ccc(F)cc2)SC1=S)C1CCS(=O)(=O)C1` (centres undefined): the activity change, negative = inhibition is 6.56% (inactive).

On to `CN(CC1CCCO1)S(=O)(=O)c1ccc(C(=O)Nc2ccc(F)cc2)cc1` (centres undefined), for which the activity change, negative = inhibition was -41.6% (active).

Consider `COc1cccc(CNC(=O)CCC(=O)N2CC3CCCN3c3ccccc32)c1` (centres undefined), for which the activity change, negative = inhibition was -1.97% (inactive).

Consider `Cc1ccc(N(C)C(=O)C2CCN(S(=O)(=O)c3ccc4c(c3)CCCN4C(=O)C3CCC3)CC2)cc1`, for which the activity change, negative = inhibition was 10.1% (inactive).

For the compound `O=C(NCc1ccc2c(c1)OCO2)c1c(O)nc2sccn2c1=O`, the activity change, negative = inhibition was 2.36% (inactive).

On to `COC(=O)c1cnc(N2CCN(c3ccccc3OC)CC2)c2ccccc12`, for which the activity change, negative = inhibition was -2.99% (inactive).

Regarding `CCc1ccc2ncc3c(-c4ccc(C)cc4)nn(CC(=O)NCc4ccccc4)c3c2c1`, the activity change, negative = inhibition is -13.5% (inactive).

As for `CCN(CC)c1ccc(NS(=O)(=O)c2cc(-c3cc(C)no3)ccc2C)c(C)c1`, the activity change, negative = inhibition was -8.08% (inactive).

Regarding `Cc1ccc(CSc2nc3[nH]ncc3c(=O)[nH]2)cc1`, the activity change, negative = inhibition was -7.82% (inactive).

In the case of `Cc1cccc2c1-c1sc(C(=O)NCCCN3CCc4ccccc4C3)cc1CO2`, the activity change, negative = inhibition was -31.8% (active).

Turning to `O=C(CCCN=C1NS(=O)(=O)c2ccccc21)OCC(=O)c1ccc(F)c(F)c1`, the activity change, negative = inhibition is -64.4% (active).

Regarding `COc1ccc(CCNC(=O)c2ccccc2OCc2ccccc2)cc1`, the activity change, negative = inhibition is -35% (active).

Turning to `Cc1cccc(Cn2c(=O)n(CCC(=O)NCCc3ccc(Cl)cc3)c(=O)c3sccc32)c1`, the activity change, negative = inhibition is -1.13% (inactive).

On to `Cc1cc(OC(C)C(=O)Nc2sc3c(c2C(N)=O)CCCC3)ccc1Cl` (centres undefined), for which the activity change, negative = inhibition was 3.29% (inactive).

`Cc1cn(C)c(CC(=O)NCc2ccc(Cl)cc2)c1C(=O)O`: the activity change, negative = inhibition is -2.23% (inactive).

With `Cc1ccc(C(=O)NC2CC(C)(C)NC(C)(C)C2)c(C)c1`, the activity change, negative = inhibition was -9.44% (inactive).

For the compound `CNC(=O)c1sc(Nc2ccc(OCc3ccccc3)cc2)nc1C`, the activity change, negative = inhibition is -6.26% (inactive).

In the case of `COc1ccc(C(=O)NC2CC2)cc1OC1CCN(Cc2cnn(C)c2)CC1`, the activity change, negative = inhibition is -6.25% (inactive).

For `CCc1nnc2c3ccccc3nc(N3CCN(c4ccc(C)cc4C)CC3)n12`, the activity change, negative = inhibition was -4.28% (inactive).

For `Nc1nc(NC(=O)/C=C/c2ccc(F)cc2)nn1-c1ccccc1`, the activity change, negative = inhibition was 8.35% (inactive).

Turning to `CC(CNC(=O)c1nnc(Cc2cccc(F)c2)o1)c1ccccc1` (centres undefined), the activity change, negative = inhibition is 0.636% (inactive).

Consider `CCCN(CCC)C(=O)C1CCCN(c2ncnc3c2nc2n3CCCCC2)C1` (centres undefined), for which the activity change, negative = inhibition is 11.5% (inactive).

`Cc1ccc(N2CCN(c3ccc([N+](=O)[O-])cn3)CC2)c(C)c1`: the activity change, negative = inhibition was 8.06% (inactive).

As for `CC1CCN(C(=O)c2cccc(S(=O)(=O)N3CCCc4ccccc43)c2)CC1`, the activity change, negative = inhibition was -43.6% (active).

For the compound `CCOc1cc(/C=N/O)ccc1OCc1ccccc1F`, the activity change, negative = inhibition is 0.806% (inactive).

Take `CC(Sc1oc(-c2ccco2)nc1S(=O)(=O)c1ccc(Br)cc1)c1ccccc1` (centres undefined): the activity change, negative = inhibition is 6.94% (inactive).

For `CCC(=O)Nc1ccc(S(=O)(=O)NCC2CCCO2)cc1` (centres undefined), the activity change, negative = inhibition is -9.18% (inactive).

As to `Nc1nc(CC(=O)CSc2ccc(Cl)cc2)nc(Nc2ccc(F)cc2)n1`, the activity change, negative = inhibition is -8.8% (inactive).

`Cn1c(=O)sc2cc(NS(=O)(=O)c3ccc(C(C)(C)C)cc3)ccc21`: the activity change, negative = inhibition is 6.14% (inactive).
